Source: the supplement of paper PMC11732987, “Enantioselective OTUD7B fragment discovery through chemoproteomics screening and high-throughput optimisation” (Communications Chemistry, 2025)

Experiments:
Test in all cases: log2 ratio of Biotin-Ahx-Ub-VS probe labelling (fragment/DMSO); higher = less target engagement (more negative = stronger competition), active = hit call of the paper (q ≤ 0.05, log2 ratio ≤ -1)
Conditions in all cases: compound concentration: 200 uM; treatment time: 3 h
[1] = compound: CC(C)CN(C1CC1)C(=O)CCl
Summary of the method: (§1)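 Fragment (200 µM) or vehicle was incubated for 3 h with triplicate HEK293T lysate samples of 495 µg, which were then treated with Biotin-Ahx-Ub-VS at 0.5 µM final for 1 h. Labelled DUBs were enriched on NeutrAvidin, digested with LysC and trypsin, and analysed by diaPASEF LC-MS/MS. Values are average log2 fragment/vehicle ratios from an unpaired t-test on global-median-normalised Spectronaut label-free quantities, using proteins with ≥2 unique peptides.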

[2] = compound: CC(NC(=O)CCl)c1cccs1
Summary of the method: as §1

[3] = compound: CC1CCCCC1NC(=O)CCl
Summary of the method: as §1

[4] = compound: CC1CCCCN1C(=O)CCl
Summary of the method: as §1

[5] = compound: CC1CN(CC(C)O1)C(=O)CCl
Summary of the method: as §1

[6] = compound: CN(C1CCCCC1)C(=O)CCl
Summary of the method: as §1

[7] = compound: Cc1cc(NC(=O)CCl)no1
Summary of the method: as §1

[8] = compound: Cc1cccc(NC(=O)CCl)c1
Summary of the method: as §1

[9] = compound: Cc1nc(NC(=O)CCl)sc1C
Summary of the method: as §1

[10] = compound: Cc1nnc(NC(=O)CCl)s1
Summary of the method: as §1

[11] = compound: Cl.Cc1ncsc1CNC(=O)CCl
Summary of the method: as §1

[12] = compound: ClCC(=O)N1CCCCCCC1
Summary of the method: as §1

[13] = compound: ClCC(=O)NC1(CCCC1)C#N
Summary of the method: as §1

[14] = compound: ClCC(=O)NCC1CCC1
Summary of the method: as §1

[15] = compound: ClCC(=O)NCC1CCCO1
Summary of the method: as §1

[16] = compound: ClCC(=O)NCc1ccco1
Summary of the method: as §1

[17] = compound: ClCC(=O)Nc1cccc(Cl)c1
Summary of the method: as §1

[18] = compound: ClCC(=O)NC(C1CC1)C1CC1
Summary of the method: as §1

Measured: log2 ratio of Biotin-Ahx-Ub-VS probe labelling

USP47 (UniProt Q96K76)
Chain of UniProt Q96K76 (Q96K76 whole entry): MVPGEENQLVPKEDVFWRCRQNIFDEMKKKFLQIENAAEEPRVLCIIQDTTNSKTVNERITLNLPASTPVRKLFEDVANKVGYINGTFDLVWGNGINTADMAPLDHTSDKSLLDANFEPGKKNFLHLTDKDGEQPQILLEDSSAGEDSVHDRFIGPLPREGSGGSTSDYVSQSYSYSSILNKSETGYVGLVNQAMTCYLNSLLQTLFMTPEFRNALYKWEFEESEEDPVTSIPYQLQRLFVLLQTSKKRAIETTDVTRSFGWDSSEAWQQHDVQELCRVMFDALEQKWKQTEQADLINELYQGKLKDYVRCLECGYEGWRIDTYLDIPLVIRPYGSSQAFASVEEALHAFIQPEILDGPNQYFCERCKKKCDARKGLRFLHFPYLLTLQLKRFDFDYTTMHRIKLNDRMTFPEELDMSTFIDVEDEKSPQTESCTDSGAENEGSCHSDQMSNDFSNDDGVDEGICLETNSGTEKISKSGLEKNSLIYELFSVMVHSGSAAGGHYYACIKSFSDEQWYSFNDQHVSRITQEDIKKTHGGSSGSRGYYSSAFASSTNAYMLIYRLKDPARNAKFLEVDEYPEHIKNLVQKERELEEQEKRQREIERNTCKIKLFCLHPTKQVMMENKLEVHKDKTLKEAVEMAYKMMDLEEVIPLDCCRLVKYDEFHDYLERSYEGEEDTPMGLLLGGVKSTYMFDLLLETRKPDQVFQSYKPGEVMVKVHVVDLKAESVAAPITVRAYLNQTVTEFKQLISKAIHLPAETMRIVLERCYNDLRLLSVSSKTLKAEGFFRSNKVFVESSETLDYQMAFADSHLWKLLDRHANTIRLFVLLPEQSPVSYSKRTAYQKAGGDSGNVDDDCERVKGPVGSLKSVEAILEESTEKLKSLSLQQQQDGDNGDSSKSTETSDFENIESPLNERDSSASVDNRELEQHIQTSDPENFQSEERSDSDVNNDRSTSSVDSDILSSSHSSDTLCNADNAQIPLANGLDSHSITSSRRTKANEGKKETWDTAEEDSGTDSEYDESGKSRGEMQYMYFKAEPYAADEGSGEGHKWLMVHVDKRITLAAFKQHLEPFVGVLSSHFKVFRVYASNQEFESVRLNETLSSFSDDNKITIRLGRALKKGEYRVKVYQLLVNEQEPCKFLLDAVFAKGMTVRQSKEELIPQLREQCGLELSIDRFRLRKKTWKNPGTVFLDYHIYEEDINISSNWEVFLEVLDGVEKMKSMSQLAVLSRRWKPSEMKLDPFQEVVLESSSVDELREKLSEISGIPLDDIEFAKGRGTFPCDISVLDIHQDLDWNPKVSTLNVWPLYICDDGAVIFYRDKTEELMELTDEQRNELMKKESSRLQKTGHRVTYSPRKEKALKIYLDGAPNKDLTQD
inactive: [1] -0.233 | [2] -0.0445 | [3] 0.00775 | [4] -0.363 | [5] 0.145 | [6] -0.299 | [7] -0.276 | [8] -0.708 | [9] -0.108 | [10] -0.366 | [11] 0.0602 | [12] -0.137 | [13] 0.0163 | [14] -0.243 | [15] -0.458 | [16] -0.679 | [17] -0.241

USP54 (UniProt Q70EL1)
inactive: [1] 0.0698 | [2] 0.582 | [3] 0.646 | [4] 0.245 | [5] 0.658 | [6] 0.179 | [7] 0.204 | [8] 0.439 | [9] 0.226 | [10] 0.528 | [11] 0.34 | [12] -0.205 | [18] -0.749 | [13] 0.194 | [14] 0.336 | [15] 0.0874 | [16] 0.439 | [17] 0.681

USP25 (UniProt Q9UHP3)
Chain of UniProt Q9UHP3 (Q9UHP3 whole entry): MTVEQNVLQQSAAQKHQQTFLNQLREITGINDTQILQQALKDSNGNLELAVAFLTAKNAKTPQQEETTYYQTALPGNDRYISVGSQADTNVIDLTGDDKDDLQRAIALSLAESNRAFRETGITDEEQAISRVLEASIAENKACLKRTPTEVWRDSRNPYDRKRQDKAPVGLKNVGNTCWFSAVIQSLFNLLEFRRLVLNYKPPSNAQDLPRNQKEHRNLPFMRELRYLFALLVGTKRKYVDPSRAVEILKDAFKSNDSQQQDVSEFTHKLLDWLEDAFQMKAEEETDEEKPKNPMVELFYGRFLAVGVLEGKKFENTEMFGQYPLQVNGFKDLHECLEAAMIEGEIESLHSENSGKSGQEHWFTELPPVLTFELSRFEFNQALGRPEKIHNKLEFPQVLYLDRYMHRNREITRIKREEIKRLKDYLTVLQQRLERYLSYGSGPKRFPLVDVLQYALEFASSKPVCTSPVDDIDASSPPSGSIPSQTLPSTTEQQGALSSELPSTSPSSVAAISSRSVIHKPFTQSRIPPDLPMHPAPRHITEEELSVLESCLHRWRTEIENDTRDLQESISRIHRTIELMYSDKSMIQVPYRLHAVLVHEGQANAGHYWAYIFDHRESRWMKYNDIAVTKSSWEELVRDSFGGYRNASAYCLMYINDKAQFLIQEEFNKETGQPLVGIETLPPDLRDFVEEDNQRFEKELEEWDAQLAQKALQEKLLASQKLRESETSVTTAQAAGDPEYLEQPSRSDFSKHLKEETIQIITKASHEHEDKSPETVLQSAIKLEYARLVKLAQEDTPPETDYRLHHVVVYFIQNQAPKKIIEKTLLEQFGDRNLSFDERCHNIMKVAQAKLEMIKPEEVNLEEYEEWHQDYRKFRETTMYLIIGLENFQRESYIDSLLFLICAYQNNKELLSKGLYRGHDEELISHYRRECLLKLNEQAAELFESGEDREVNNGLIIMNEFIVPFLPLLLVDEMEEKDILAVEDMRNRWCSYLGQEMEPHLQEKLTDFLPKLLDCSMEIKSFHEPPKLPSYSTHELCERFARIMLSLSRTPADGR
inactive: [1] -0.0734 | [2] -0.0952 | [3] -0.722 | [4] -0.62 | [5] -0.368 | [6] 0.0415 | [7] -0.392 | [8] -0.444 | [9] -0.307 | [10] -0.446 | [11] -0.133 | [12] -0.102 | [13] -0.276 | [14] -0.149 | [15] 0.0208 | [16] -0.419
active: [17] -1.21

USP19 (UniProt O94966)
Chain of UniProt O94966 (O94966 whole entry): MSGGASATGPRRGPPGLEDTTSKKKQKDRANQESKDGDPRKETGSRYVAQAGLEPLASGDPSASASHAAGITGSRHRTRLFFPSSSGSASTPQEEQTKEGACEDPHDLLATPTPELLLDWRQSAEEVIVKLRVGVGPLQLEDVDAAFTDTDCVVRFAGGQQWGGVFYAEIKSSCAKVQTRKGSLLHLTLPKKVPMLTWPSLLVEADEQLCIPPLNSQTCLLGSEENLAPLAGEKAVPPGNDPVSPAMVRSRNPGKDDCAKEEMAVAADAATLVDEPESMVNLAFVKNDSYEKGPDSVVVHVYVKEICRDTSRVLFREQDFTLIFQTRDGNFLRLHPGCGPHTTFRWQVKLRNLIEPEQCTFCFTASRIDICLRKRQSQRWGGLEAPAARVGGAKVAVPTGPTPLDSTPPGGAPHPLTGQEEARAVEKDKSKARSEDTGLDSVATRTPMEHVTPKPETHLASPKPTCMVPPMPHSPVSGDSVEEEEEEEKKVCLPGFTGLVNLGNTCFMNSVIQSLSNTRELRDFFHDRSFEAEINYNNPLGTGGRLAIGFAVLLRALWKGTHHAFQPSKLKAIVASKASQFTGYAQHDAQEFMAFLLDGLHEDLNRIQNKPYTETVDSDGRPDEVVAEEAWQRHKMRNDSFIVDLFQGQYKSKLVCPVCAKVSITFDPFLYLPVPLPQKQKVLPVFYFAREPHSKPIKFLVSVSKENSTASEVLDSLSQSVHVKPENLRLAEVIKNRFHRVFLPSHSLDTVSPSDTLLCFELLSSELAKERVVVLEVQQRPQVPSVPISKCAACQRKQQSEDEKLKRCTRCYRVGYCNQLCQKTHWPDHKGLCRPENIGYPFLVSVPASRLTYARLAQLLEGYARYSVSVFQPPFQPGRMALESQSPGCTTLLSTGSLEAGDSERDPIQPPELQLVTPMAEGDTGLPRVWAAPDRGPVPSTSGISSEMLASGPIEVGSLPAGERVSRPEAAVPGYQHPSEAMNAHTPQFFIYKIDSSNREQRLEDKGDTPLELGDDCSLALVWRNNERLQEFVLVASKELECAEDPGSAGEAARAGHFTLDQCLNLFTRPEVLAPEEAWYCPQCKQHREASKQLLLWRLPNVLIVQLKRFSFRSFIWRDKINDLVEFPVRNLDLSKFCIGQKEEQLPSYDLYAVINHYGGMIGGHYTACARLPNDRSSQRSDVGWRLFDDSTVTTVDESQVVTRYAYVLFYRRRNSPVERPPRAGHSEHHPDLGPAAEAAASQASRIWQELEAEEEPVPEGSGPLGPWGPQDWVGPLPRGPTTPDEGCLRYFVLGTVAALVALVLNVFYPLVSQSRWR
inactive: [1] 0.00416 | [2] -0.0254 | [3] -0.108 | [4] -0.341 | [5] -0.267 | [6] -0.381 | [7] -0.558 | [8] -0.285 | [9] -0.171 | [10] -0.607 | [11] 0.00124 | [12] -0.175 | [13] -0.0817 | [14] 0.0408 | [15] 0.0949 | [16] -0.207 | [17] -0.681

ALG13 (UniProt Q9NP73)
Chain of UniProt Q9NP73 (Q9NP73 whole entry): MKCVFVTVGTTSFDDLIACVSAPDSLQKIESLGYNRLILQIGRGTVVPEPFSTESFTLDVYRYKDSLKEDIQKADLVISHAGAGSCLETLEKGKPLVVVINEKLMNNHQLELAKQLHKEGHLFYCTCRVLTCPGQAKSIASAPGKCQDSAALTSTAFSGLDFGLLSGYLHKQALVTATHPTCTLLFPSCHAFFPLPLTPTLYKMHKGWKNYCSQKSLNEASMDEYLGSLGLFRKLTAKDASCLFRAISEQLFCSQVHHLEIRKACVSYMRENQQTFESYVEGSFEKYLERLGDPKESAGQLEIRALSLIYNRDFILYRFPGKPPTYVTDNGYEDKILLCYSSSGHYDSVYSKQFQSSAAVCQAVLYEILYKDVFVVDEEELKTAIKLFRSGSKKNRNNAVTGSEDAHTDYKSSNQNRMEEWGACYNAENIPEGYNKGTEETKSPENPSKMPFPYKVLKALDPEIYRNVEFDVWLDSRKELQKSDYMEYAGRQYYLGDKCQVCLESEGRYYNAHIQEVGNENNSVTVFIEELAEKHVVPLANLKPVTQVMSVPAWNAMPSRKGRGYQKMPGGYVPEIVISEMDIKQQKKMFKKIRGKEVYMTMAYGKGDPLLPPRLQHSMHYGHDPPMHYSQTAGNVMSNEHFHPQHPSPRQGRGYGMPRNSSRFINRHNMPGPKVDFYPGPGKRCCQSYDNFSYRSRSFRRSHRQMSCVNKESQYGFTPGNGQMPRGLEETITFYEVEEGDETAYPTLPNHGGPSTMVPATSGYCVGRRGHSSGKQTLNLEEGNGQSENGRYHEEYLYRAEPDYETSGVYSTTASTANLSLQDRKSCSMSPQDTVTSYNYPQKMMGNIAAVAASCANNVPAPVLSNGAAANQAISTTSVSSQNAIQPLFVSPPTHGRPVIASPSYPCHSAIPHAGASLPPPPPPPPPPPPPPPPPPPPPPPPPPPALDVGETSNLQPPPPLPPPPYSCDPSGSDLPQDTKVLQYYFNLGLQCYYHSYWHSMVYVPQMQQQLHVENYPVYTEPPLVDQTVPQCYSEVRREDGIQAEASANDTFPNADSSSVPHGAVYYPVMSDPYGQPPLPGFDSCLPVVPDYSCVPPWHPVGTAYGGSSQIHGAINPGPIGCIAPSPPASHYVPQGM
inactive: [1] 0.0397 | [2] -0.0404 | [3] -1.07 | [4] 0.242 | [5] 0.125 | [6] -0.757 | [7] -0.0979 | [8] 0.249 | [9] 0.182 | [10] -0.152 | [11] -0.305 | [12] -0.0228 | [13] 0.017 | [14] 0.00528 | [15] 0.149 | [16] -0.6 | [17] 0.292

USP36 (UniProt Q9P275)
inactive: [1] -0.165 | [2] 0.124 | [3] -0.354 | [4] -0.058 | [5] -0.116 | [6] -0.0255 | [7] -0.0892 | [8] -0.141 | [9] -0.166 | [10] -0.233 | [11] 0.171 | [12] -0.19 | [13] -0.191 | [14] -0.134 | [15] -0.189 | [16] -0.185 | [17] -0.132

UCHL3 (UniProt P15374)
Chain of UniProt P15374 (P15374 whole entry): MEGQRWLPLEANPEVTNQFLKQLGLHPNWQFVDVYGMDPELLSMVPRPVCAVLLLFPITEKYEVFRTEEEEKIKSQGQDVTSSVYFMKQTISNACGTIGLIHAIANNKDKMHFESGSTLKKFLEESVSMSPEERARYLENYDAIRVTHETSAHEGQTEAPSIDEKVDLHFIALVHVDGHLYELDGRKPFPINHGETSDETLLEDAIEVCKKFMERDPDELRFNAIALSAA
inactive: [1] 0.39 | [2] 0.116 | [3] 0.0229 | [4] 0.0176 | [5] 0.122 | [6] -0.0569 | [7] -0.129 | [8] -0.345 | [9] 0.56 | [10] 0.214 | [11] 0.504 | [12] 0.341 | [13] -0.0242 | [14] 0.0333 | [15] 0.275 | [16] 0.103 | [17] -0.827

USP4 (UniProt Q13107)
inactive: [1] 0.153 | [2] 0.162 | [3] -0.162 | [4] -0.204 | [5] -0.321 | [6] -0.349 | [7] -0.155 | [8] -0.256 | [9] 0.0368 | [10] -0.309 | [11] -0.0374 | [12] -0.0039 | [13] -0.169 | [14] 0.0544 | [15] 0.132 | [16] -0.0646 | [17] -0.558

YOD1 (UniProt Q5VVQ6)
inactive: [1] 0.253 | [2] 0.0444 | [3] 0.0365 | [4] -0.412 | [5] -0.152 | [6] 0.18 | [7] -0.323 | [8] -0.308 | [9] 0.241 | [10] -0.155 | [11] -0.266 | [12] 0.106 | [13] 0.0345 | [14] 0.0106 | [15] 0.189 | [16] 0.0867 | [17] -0.836
